According to paper PMC7862700, “An all-to-all approach to the identification of sequence-specific readers for epigenetic DNA modifications on cytosine”:

Legend:
Experiment in all cases: DAPPL (digital affinity profiling via proximity ligation, sequencing); 10 mM Tris-HCl pH 7.5, 50 mM NaCl, 1 mM DTT, 4% glycerol, room temperature, 30 min; GST-TFs on glutathione beads, 16-mer random dsDNA library, 0.1% formaldehyde crosslink after washing; high values mean tight binding
FEV = target: T1, FEV (Homo sapiens, UniProt Q99581 1-238); conditions: protein: recombinant; tags: N-terminal GST; dsDNA, one strand shown
T1 sequence: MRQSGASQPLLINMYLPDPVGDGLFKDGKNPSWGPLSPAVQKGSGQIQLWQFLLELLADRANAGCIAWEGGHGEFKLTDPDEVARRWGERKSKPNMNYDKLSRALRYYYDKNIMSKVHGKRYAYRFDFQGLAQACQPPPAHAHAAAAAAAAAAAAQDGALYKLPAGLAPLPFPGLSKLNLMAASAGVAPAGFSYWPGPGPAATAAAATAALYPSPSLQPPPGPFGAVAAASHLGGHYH
Outline: (§1)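 Human transcription factors fused to GST were expressed in yeast, captured on glutathione beads, given DNA barcodes and pooled with a GST-only negative control. Pools were incubated with 200 nmole of a 16-mer random double-stranded DNA library in Tris/NaCl/DTT/glycerol buffer at room temperature for 30 min. They were then washed, crosslinked with 0.1% formaldehyde, proximity-ligated (BsaI/T4 ligase, 1 h, 37 °C), PCR-amplified and sequenced on an Illumina NextSeq500. Binding signal is each 6-mer's read frequency for a factor divided by its frequency for the GST control.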

ETV5 = ETV5 (Homo sapiens, UniProt P41161 1-510); conditions: protein: recombinant; tags: N-terminal GST; dsDNA, one strand shown
Outline: as §1

HSF1 = HSF1 (Homo sapiens, UniProt Q00613 1-529); conditions: protein: recombinant; tags: N-terminal GST; chain copies: 3; dsDNA, one strand shown
Outline: as §1

SPIC = target: T2, SPIC (Homo sapiens, UniProt Q8N5J4 1-248); conditions: protein: recombinant; tags: N-terminal GST; dsDNA, one strand shown
T2 sequence: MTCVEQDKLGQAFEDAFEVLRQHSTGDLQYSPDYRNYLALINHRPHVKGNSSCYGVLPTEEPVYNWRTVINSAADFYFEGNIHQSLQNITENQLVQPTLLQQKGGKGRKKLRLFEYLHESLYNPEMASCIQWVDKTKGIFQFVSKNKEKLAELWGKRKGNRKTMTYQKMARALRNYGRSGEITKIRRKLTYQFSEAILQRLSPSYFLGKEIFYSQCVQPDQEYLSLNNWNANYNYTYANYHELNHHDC
Outline: as §1

ELF4 = ELF4 (Homo sapiens, UniProt Q99607 1-663); conditions: protein: recombinant; tags: N-terminal GST; dsDNA, one strand shown
Outline: as §1

ELK4 = target: T3, ELK4 (Homo sapiens, UniProt P28324-2 1-405); conditions: protein: recombinant; tags: N-terminal GST; dsDNA, one strand shown
T3 sequence: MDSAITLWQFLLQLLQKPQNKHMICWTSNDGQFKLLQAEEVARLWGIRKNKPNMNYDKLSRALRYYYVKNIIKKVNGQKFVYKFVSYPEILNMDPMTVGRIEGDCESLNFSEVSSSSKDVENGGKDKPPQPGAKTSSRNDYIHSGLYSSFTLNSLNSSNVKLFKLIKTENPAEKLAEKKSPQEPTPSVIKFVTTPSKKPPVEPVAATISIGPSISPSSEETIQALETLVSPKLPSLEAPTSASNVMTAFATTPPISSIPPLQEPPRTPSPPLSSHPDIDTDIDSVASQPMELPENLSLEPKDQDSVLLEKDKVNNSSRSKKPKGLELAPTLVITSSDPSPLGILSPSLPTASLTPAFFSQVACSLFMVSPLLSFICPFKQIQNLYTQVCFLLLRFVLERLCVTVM
Outline: as §1

ETV2 = target: T4, ETV2 (Homo sapiens, UniProt O00321 1-342); conditions: protein: recombinant; tags: N-terminal GST; dsDNA, one strand shown
T4 sequence: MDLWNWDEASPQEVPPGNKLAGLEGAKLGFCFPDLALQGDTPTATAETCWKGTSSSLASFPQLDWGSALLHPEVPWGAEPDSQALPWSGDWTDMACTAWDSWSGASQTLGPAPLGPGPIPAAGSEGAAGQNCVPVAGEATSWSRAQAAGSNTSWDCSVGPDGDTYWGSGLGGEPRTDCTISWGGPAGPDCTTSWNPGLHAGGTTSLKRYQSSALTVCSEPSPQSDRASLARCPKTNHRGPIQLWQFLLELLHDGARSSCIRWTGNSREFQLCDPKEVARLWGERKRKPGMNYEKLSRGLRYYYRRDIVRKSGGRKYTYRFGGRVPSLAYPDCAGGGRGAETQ
Outline: as §1

ELF3 = target: T5, ELF3 (Homo sapiens, UniProt P78545 1-371); conditions: protein: recombinant; tags: N-terminal GST; dsDNA, one strand shown
T5 sequence: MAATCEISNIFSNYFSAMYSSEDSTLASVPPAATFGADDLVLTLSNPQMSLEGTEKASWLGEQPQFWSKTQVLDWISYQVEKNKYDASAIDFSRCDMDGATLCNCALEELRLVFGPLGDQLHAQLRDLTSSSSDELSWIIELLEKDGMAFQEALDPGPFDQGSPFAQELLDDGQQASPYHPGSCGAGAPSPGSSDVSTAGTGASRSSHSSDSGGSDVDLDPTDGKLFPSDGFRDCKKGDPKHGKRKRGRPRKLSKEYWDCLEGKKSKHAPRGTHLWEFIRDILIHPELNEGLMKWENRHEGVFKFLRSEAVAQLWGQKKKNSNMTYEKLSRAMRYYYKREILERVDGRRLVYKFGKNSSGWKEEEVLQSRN
Outline: as §1

CRX = CRX (Homo sapiens, UniProt O43186 1-299); conditions: protein: recombinant; tags: N-terminal GST; dsDNA, one strand shown
Outline: as §1

ETV1 = ETV1 (Homo sapiens, UniProt P50549 1-477); conditions: protein: recombinant; tags: N-terminal GST; dsDNA, one strand shown
Outline: as §1

ERF = target: T6, ERF (Homo sapiens, UniProt P50548 1-548); conditions: protein: recombinant; tags: N-terminal GST; dsDNA, one strand shown
T6 sequence: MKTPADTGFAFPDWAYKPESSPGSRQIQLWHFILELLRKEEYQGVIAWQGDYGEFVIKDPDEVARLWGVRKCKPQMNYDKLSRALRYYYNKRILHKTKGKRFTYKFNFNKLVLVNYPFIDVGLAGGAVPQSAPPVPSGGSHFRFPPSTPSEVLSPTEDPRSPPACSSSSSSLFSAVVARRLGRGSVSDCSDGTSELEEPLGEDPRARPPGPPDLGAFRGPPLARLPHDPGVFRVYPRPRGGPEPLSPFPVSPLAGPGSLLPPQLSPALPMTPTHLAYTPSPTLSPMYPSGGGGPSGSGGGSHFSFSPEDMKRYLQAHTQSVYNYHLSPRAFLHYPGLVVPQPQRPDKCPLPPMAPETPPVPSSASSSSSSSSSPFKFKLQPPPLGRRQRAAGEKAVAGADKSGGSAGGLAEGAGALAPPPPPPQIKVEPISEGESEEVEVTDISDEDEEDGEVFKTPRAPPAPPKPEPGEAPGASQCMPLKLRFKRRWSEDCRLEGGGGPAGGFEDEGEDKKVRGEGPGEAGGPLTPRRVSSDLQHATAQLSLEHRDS
Outline: as §1

ETV3L = target: T7, ETV3L (Homo sapiens, UniProt Q6ZN32 1-361); conditions: protein: recombinant; tags: N-terminal GST; dsDNA, one strand shown
T7 sequence: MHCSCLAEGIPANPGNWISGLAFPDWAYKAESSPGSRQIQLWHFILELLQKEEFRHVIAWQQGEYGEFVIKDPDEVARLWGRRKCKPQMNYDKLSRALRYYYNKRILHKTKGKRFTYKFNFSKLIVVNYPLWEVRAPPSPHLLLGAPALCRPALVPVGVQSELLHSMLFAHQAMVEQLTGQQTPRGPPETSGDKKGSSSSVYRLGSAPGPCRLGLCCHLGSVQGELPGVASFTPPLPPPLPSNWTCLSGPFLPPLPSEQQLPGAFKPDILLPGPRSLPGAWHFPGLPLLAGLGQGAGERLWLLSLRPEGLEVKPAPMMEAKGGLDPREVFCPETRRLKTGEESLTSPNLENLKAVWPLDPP
Outline: as §1

ETS2 = target: T8, ETS2 (Homo sapiens, UniProt P15036 1-469); conditions: protein: recombinant; tags: N-terminal GST; dsDNA, one strand shown
T8 sequence: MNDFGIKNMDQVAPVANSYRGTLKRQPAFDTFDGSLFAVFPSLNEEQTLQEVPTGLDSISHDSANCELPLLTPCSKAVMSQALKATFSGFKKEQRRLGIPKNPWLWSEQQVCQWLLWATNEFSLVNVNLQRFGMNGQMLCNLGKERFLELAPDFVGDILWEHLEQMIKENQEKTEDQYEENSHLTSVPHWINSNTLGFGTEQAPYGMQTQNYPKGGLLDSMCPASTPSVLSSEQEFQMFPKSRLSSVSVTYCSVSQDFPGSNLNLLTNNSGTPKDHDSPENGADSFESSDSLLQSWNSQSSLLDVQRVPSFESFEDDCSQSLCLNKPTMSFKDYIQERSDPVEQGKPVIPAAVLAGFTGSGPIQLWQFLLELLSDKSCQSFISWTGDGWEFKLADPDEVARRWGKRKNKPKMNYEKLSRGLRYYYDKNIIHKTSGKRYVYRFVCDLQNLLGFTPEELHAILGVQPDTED
Outline: as §1

SPDEF = target: T9, SPDEF (Homo sapiens, UniProt O95238 1-335); conditions: protein: recombinant; tags: N-terminal GST; dsDNA, one strand shown
T9 sequence: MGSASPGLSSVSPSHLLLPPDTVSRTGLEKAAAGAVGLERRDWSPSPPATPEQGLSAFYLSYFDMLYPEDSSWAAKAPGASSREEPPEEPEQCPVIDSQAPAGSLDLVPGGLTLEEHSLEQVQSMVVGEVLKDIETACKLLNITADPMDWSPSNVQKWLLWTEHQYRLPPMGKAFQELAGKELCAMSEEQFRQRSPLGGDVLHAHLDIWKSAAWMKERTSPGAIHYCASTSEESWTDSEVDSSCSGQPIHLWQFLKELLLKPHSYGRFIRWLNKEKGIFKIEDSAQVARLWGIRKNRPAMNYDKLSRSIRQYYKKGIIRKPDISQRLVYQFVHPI
Outline: as §1

ETV7 = target: T10, ETV7 (Homo sapiens, UniProt Q9Y603 1-341); conditions: protein: recombinant; tags: N-terminal GST; dsDNA, one strand shown
T10 sequence: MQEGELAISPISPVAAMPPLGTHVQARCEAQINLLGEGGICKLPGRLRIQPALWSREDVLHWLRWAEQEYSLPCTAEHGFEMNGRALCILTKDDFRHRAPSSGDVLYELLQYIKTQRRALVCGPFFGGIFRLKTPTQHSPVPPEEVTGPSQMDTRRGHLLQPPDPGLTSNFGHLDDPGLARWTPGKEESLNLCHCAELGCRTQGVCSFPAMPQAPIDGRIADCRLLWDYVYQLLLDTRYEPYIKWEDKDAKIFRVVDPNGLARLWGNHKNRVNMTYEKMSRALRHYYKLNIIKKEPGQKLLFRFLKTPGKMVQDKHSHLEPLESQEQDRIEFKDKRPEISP
Outline: as §1

ELF5 = target: T11, ELF5 (Homo sapiens, UniProt Q9UKW6-2 1-255); conditions: protein: recombinant; tags: N-terminal GST; dsDNA, one strand shown
T11 sequence: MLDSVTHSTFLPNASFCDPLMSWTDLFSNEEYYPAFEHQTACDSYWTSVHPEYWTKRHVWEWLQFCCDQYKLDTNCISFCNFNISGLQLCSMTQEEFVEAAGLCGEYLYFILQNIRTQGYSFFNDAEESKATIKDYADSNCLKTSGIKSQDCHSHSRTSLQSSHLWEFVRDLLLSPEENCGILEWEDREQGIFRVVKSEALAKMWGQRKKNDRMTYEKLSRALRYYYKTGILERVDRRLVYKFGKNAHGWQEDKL
Outline: as §1

ETV3 = target: T12, ETV3 (Homo sapiens, UniProt P41162-2 1-143); conditions: protein: recombinant; tags: N-terminal GST; dsDNA, one strand shown
T12 sequence: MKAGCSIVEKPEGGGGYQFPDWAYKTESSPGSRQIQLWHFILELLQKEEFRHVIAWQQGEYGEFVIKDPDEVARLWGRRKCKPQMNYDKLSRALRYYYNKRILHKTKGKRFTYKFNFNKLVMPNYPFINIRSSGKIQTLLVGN
Outline: as §1

ETV6 = ETV6 (Homo sapiens, UniProt P41212 1-452); conditions: protein: recombinant; tags: N-terminal GST; dsDNA, one strand shown
Outline: as §1

ETV1, sequence (P50549 whole entry): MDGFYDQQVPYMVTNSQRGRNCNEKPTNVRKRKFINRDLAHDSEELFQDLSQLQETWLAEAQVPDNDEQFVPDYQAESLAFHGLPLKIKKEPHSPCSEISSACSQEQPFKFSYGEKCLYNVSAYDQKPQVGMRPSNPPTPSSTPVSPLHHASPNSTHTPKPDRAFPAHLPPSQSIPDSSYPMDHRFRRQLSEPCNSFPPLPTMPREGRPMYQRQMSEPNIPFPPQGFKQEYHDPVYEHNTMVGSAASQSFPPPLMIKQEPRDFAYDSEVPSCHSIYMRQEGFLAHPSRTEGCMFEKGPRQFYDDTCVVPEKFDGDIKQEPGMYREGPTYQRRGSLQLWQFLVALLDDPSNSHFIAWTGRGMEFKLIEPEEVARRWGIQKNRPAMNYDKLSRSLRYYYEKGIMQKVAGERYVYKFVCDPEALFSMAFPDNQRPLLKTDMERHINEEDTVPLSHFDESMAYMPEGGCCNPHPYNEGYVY
ETV5, sequence (P41161 whole entry): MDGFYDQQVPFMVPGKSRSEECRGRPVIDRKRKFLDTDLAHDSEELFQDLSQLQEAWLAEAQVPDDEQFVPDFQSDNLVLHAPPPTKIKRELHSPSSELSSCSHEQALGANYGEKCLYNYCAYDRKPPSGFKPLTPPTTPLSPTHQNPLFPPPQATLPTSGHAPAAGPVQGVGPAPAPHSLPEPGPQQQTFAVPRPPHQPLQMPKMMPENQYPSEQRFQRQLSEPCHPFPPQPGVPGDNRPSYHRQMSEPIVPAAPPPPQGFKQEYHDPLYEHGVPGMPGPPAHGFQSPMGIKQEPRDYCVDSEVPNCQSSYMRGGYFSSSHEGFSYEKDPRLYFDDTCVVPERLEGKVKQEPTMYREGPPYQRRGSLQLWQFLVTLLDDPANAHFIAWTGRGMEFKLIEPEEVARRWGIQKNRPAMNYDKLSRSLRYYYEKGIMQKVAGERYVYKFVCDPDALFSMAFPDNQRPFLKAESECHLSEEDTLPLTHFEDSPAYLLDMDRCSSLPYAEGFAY
CRX, sequence (O43186 whole entry): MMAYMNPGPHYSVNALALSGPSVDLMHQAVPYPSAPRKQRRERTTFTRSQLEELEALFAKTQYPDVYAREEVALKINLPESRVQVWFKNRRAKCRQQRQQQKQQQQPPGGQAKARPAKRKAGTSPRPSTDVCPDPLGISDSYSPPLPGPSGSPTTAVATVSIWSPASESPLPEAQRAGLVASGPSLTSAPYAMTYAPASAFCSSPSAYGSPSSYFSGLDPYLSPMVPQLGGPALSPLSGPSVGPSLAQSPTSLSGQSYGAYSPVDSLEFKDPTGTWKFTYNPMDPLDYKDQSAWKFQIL
HSF1, sequence (Q00613 whole entry): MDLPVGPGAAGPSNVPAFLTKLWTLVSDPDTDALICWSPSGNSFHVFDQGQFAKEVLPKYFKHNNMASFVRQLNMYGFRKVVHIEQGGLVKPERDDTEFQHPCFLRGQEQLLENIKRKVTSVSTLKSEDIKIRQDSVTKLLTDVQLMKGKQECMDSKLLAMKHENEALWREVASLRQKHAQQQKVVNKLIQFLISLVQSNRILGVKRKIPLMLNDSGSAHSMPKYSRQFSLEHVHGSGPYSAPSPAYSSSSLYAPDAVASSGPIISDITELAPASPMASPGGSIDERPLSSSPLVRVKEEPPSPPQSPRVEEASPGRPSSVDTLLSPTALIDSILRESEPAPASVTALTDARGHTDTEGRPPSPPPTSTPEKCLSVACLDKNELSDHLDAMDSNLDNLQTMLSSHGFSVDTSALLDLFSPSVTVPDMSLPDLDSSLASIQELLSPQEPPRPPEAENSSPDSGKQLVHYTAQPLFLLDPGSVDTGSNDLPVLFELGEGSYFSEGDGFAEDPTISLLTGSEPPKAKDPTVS
ETV6, sequence (P41212 whole entry): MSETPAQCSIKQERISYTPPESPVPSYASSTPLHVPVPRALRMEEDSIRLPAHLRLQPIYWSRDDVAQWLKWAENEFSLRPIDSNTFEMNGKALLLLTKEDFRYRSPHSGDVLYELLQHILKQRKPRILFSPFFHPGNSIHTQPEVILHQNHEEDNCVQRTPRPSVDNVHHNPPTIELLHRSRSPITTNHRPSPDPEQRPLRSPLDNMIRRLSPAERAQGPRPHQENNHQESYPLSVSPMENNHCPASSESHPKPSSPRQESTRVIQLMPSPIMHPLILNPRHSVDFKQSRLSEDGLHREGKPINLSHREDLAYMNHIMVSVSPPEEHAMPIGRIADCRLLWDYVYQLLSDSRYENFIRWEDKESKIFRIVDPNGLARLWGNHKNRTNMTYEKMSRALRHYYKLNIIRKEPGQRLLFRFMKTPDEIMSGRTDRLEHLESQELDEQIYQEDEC
ELF4, sequence (Q99607 whole entry): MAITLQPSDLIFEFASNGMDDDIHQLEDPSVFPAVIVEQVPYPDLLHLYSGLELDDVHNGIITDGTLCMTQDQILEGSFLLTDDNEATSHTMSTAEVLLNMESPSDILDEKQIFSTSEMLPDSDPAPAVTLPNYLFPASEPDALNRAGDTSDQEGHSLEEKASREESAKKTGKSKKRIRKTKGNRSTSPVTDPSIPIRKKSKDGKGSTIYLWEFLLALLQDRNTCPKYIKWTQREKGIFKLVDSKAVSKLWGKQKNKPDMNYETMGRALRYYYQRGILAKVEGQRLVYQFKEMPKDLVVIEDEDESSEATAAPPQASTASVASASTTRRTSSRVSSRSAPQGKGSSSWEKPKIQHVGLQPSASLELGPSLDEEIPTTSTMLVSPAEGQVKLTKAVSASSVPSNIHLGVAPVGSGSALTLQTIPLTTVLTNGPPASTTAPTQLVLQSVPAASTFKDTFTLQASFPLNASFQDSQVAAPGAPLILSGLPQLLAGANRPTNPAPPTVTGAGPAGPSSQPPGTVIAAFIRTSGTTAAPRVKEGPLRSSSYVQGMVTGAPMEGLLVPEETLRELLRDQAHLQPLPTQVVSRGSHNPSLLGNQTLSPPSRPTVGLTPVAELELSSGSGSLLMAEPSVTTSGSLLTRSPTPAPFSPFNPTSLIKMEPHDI

Sequence	binding signal (FEV)	binding signal (ETV5)	binding signal (HSF1)	binding signal (SPIC)	binding signal (ELF4)	binding signal (ELK4)	binding signal (ETV2)	binding signal (ELF3)	binding signal (CRX)	binding signal (ETV1)	binding signal (ERF)	binding signal (ETV3L)	binding signal (ETS2)	binding signal (SPDEF)	binding signal (ETV7)	binding signal (ELF5)	binding signal (ETV3)	binding signal (ETV6)
AAACCT	1.08 fold enrichment (6-mer frequency, TF over GST control)	1.13 fold enrichment (6-mer frequency, TF over GST control)	1.15 fold enrichment (6-mer frequency, TF over GST control)	1.09 fold enrichment (6-mer frequency, TF over GST control)	1.16 fold enrichment (6-mer frequency, TF over GST control)	1.2 fold enrichment (6-mer frequency, TF over GST control)	1.19 fold enrichment (6-mer frequency, TF over GST control)	1.19 fold enrichment (6-mer frequency, TF over GST control)	1.24 fold enrichment (6-mer frequency, TF over GST control)	1.15 fold enrichment (6-mer frequency, TF over GST control)	1.18 fold enrichment (6-mer frequency, TF over GST control)	1.07 fold enrichment (6-mer frequency, TF over GST control)	1.13 fold enrichment (6-mer frequency, TF over GST control)	1.05 fold enrichment (6-mer frequency, TF over GST control)	1.16 fold enrichment (6-mer frequency, TF over GST control)	1.13 fold enrichment (6-mer frequency, TF over GST control)	1.1 fold enrichment (6-mer frequency, TF over GST control)	1.16 fold enrichment (6-mer frequency, TF over GST control)
CCTGCT	1.67 fold enrichment (6-mer frequency, TF over GST control)	1.64 fold enrichment (6-mer frequency, TF over GST control)	1.34 fold enrichment (6-mer frequency, TF over GST control)	1.71 fold enrichment (6-mer frequency, TF over GST control)	1.69 fold enrichment (6-mer frequency, TF over GST control)	1.73 fold enrichment (6-mer frequency, TF over GST control)	1.59 fold enrichment (6-mer frequency, TF over GST control)	1.47 fold enrichment (6-mer frequency, TF over GST control)	1.38 fold enrichment (6-mer frequency, TF over GST control)	1.68 fold enrichment (6-mer frequency, TF over GST control)	1.53 fold enrichment (6-mer frequency, TF over GST control)	1.65 fold enrichment (6-mer frequency, TF over GST control)	1.62 fold enrichment (6-mer frequency, TF over GST control)	1.82 fold enrichment (6-mer frequency, TF over GST control)	1.65 fold enrichment (6-mer frequency, TF over GST control)	1.84 fold enrichment (6-mer frequency, TF over GST control)	1.67 fold enrichment (6-mer frequency, TF over GST control)	1.68 fold enrichment (6-mer frequency, TF over GST control)
